Some test systems named below: T-47D breast; BT-549 breast; MDA-MB-435 melanoma; SW-620 colon; MCF7 breast; HCT-116 colon; HCC-2998 colon; KM12 colon.
Experiment in all cases: NCI-60 one-dose screen, 48 h (100 = growth as untreated, 0 = no growth, -100 = all killed)
Details in all cases: 10 µM unless noted

Compounds without any hit were thinned out: in the full panel of roughly 83,000, 20% have a hit.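 Step 1: grow cells in 96-well plates. Step 2: add test compound at a single concentration. Step 3: incubate 48 h. Step 4: record percent growth.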 Values without a mark were called inactive. Calls of active or inactive are those of the source. How the source made its calls: active means growth percent below 10; inactive means the rest.

For the compound `O=C(CSc1nc2sc3c(c2c(=O)n1-c1ccccc1)CCCCC3)N/N=C/c1cccc([N+](=O)[O-])c1`, the growth in the experiment with T-47D breast was 64.1%; with BT-549 breast it was 38.1%; in the experiment on MDA-MB-435 melanoma, 72.9%; in the experiment with SW-620 colon, 52.4%; in the experiment with MCF7 breast, 45.9%; in the experiment with HCT-116 colon it was 4.84% (active). Moreover, the results for the growth in the experiment with HCC-2998 colon and in the experiment on KM12 colon were 98% and 47.6%, respectively.

As for `CCN1CCN(C(=O)[C@]23CCC(C)(C)C[C@@H]2C2=CC[C@@H]4[C@@]5(C)CCC(=O)C(C)(C)[C@@H]5CC[C@@]4(C)[C@]2(C)CC3)CC1`, the growth with T-47D breast is 56.4%; with BT-549 breast, 58.6%; in the experiment with MDA-MB-435 melanoma, 33.9%; with SW-620 colon it was 31.8%; in the experiment on MCF7 breast, 39.9%; in the experiment on HCT-116 colon, 19.1%. The results for the growth with HCC-2998 colon and with KM12 colon were 62.8% and 41.2%, respectively.

For the compound `CCn1cc(C(=O)NNC(=S)Nc2ccc(C)cc2)c(=O)c2ccc(C)nc21`, the growth with T-47D breast is 88.1%; in the experiment with BT-549 breast, 97.1%; in the experiment on MDA-MB-435 melanoma it was 101%; in the experiment with SW-620 colon it was 99.2%; with MCF7 breast it was 97.2%; in the experiment on HCT-116 colon, 93%. For the same compound, the values for the growth in the experiment on HCC-2998 colon and in the experiment with KM12 colon were 92.7% and 103%, respectively.

As for `N#Cc1c(-c2ccccc2)cc(-c2ccc(Nc3nc(Nc4ccc(Cl)cc4)nc(Nc4ccc(Cl)cc4)n3)cc2)nc1N`, the growth is -39.5% (active) with T-47D breast; -68.1% (active) in the experiment with BT-549 breast; -34.4% (active) in the experiment with MDA-MB-435 melanoma; -39.2% (active) with SW-620 colon; 22% in the experiment on MCF7 breast; 4.99% (active) in the experiment on HCT-116 colon. The results for the growth in the experiment on HCC-2998 colon and in the experiment on KM12 colon were -14.3% (active) and 50.1%, respectively.

On to `CCN1C(=O)N(CC)C2C1NN=c1s/c(=C\c3ccccc3F)c(=O)n12` (configuration not stated), for which the growth was 55.2% with T-47D breast; 7.28% (active) in the experiment with BT-549 breast; -37.4% (active) in the experiment on MDA-MB-435 melanoma; 18.2% in the experiment on SW-620 colon; 15.2% with MCF7 breast; 7.85% (active) in the experiment with HCT-116 colon. For the same compound, the figures for the growth in the experiment with HCC-2998 colon and with KM12 colon were 12.8% and 4.31% (active), respectively.

For the compound `Oc1c(Br)cc(Br)c2ccc(Cn3cc(-c4ccccc4C(F)(F)F)nn3)nc12`, the growth in the experiment with T-47D breast was 83.8%; in the experiment on BT-549 breast it was 107%; in the experiment with MDA-MB-435 melanoma it was 93.1%; in the experiment with SW-620 colon it was 73.5%; with MCF7 breast, 71.5%; in the experiment with HCT-116 colon, 49.1%. Also, the growth with HCC-2998 colon is 110%; in the experiment on KM12 colon, 100%.

For `Cc1ccc(CNc2ccc3nc(CCC4CCCCC4)[nH]c3c2)cc1`, the growth is 3.58% (active) in the experiment with T-47D breast; 88% in the experiment with BT-549 breast; 55.6% in the experiment with MDA-MB-435 melanoma; 32.3% in the experiment on SW-620 colon; 22.1% with MCF7 breast; 16.3% with HCT-116 colon. Moreover, the results for the growth with HCC-2998 colon and in the experiment with KM12 colon were -25.2% (active) and 39.3%, respectively.

For `CCOC(=O)n1ccn(C)c1=S`, the growth in the experiment on T-47D breast is -28.3% (active); with BT-549 breast, 98.7%; in the experiment on MDA-MB-435 melanoma, 102%; with SW-620 colon, 111%; in the experiment with MCF7 breast, 102%; in the experiment with HCT-116 colon, 94.4%. Further, the growth with HCC-2998 colon is 106%; in the experiment on KM12 colon, 101%.

For the compound `COc1ccc(Nc2nc(-c3cc(O)c(C)c(C)c3O)cs2)cc1`, the growth with T-47D breast was 39.5%; in the experiment with BT-549 breast it was 79.1%; in the experiment on MDA-MB-435 melanoma it was 7.82% (active); with SW-620 colon, 70.6%; with MCF7 breast it was 47.1%; with HCT-116 colon it was 82.5%. For the same compound, the growth was 110% with HCC-2998 colon and 23.7% in the experiment on KM12 colon.

`O=C(/C=C/c1cn(-c2ccccc2)nc1-c1ccc(Cl)cc1)c1ccc(F)cc1`: the growth was 38.9% in the experiment on T-47D breast; 96% in the experiment on BT-549 breast; 326% in the experiment with MDA-MB-435 melanoma; 75.4% in the experiment with SW-620 colon; 41.8% with MCF7 breast; 41.1% in the experiment with HCT-116 colon. Besides, the growth in the experiment with HCC-2998 colon was 186%; in the experiment on KM12 colon, 63.8%.

For `N#Cc1nc(-c2ccc(F)cc2)oc1S(=O)(=O)N1CCOCC1`, the growth is -6.45% (active) in the experiment with T-47D breast; 98.5% in the experiment with BT-549 breast; 79.8% with MDA-MB-435 melanoma; -77.9% (active) in the experiment on SW-620 colon; 30.4% with MCF7 breast; -18.4% (active) in the experiment on HCT-116 colon. Also, the growth in the experiment with HCC-2998 colon is 106%; in the experiment on KM12 colon it was 102%.

With `COc1cc(C2CC(c3ccc(Nc4nc(Nc5ccc(Cl)cc5)nc(Nc5ccc(Cl)cc5)n4)cc3)=NN2C(C)=O)cc(OC)c1OC` (configuration not stated), the growth was 69.2% in the experiment on T-47D breast; 104% in the experiment on BT-549 breast; 89.1% in the experiment with MDA-MB-435 melanoma; 106% with SW-620 colon; 89% in the experiment on MCF7 breast; 84.9% with HCT-116 colon. For the same compound, the growth in the experiment on HCC-2998 colon was 100%; with KM12 colon, 106%.

Take `Cn1ccnc1C(=O)/C=C/c1ccc(C(=O)Nc2ccccc2O)cc1`: the growth in the experiment with T-47D breast was 2.47% (active); in the experiment on BT-549 breast it was 28.4%; in the experiment with MDA-MB-435 melanoma it was 69.3%; in the experiment on SW-620 colon, 10.3%; in the experiment with MCF7 breast it was 10.2%; in the experiment with HCT-116 colon, 11.6%. The results for the growth in the experiment on HCC-2998 colon and with KM12 colon were 82.7% and 15.2%, respectively.

With `COC(=O)CC[C@@H]1O[C@@H](c2cccc(C(F)(F)F)c2)[C@@H](O)[C@H]1O`, the growth in the experiment on T-47D breast is 98.8%; in the experiment with BT-549 breast it was 98.9%; with MDA-MB-435 melanoma it was 102%; with SW-620 colon, 100%; in the experiment with MCF7 breast, 96.7%; in the experiment on HCT-116 colon, 98.2%. Further, the growth with HCC-2998 colon is 114%; with KM12 colon it was 94.1%.
